{
  "source": "PubChem BioAssay (EPA / NIEHS)",
  "key": {"[1]": {"molecular_target": "Androgen receptor (Homo sapiens) (UniProt P10275)", "sequence (P10275 whole entry, looked up, the tested form may be a part)": "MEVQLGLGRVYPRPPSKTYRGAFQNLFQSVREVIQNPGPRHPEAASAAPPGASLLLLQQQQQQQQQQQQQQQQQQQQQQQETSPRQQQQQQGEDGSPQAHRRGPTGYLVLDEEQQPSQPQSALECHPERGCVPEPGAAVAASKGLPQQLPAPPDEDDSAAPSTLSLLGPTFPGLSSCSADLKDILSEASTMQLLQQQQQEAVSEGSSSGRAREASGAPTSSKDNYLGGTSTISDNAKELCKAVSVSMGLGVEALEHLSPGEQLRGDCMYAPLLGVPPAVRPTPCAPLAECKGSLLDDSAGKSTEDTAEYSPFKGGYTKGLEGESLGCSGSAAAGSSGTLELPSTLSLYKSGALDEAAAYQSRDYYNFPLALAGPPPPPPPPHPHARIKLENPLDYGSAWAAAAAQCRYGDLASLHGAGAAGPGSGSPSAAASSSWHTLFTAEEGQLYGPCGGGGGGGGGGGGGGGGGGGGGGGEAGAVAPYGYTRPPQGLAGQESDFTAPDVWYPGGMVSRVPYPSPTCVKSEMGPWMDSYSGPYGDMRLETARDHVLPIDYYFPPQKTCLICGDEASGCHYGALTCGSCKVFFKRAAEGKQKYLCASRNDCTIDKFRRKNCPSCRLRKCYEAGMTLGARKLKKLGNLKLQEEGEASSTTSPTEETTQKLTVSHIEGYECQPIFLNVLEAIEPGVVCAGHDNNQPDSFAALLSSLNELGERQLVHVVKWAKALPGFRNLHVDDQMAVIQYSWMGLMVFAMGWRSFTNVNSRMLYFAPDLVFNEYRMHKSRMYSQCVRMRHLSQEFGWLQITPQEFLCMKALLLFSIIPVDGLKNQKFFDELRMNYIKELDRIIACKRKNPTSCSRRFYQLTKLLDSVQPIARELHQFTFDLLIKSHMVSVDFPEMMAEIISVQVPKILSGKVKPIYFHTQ", "test": "ATG_AR_TRANS: Attagene TRANS-FACTORIAL HepG2 Assay for human Androgen Receptor (AR) (AID 2282973)", "conditions": "HepG2 Attagene TRANS-FACTORIAL AR reporter transcription", "method_in_brief": "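HepG2 cells transiently transfected with multiplexed GAL4-UAS reporter units and chimeric NR-Gal4 fusion; 24 h compound exposure. Reporter mRNA measured by RT-PCR, 6-FAM labelling, HpaI digestion and capillary electrophoresis; gain-of-signal fitted relative to DMSO baseline.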"}, "[2]": {"molecular_target": "human Acetylcholinesterase (AChE), ACHE (gene 43) (UniProt P22303)", "sequence (P22303 whole entry, looked up)": "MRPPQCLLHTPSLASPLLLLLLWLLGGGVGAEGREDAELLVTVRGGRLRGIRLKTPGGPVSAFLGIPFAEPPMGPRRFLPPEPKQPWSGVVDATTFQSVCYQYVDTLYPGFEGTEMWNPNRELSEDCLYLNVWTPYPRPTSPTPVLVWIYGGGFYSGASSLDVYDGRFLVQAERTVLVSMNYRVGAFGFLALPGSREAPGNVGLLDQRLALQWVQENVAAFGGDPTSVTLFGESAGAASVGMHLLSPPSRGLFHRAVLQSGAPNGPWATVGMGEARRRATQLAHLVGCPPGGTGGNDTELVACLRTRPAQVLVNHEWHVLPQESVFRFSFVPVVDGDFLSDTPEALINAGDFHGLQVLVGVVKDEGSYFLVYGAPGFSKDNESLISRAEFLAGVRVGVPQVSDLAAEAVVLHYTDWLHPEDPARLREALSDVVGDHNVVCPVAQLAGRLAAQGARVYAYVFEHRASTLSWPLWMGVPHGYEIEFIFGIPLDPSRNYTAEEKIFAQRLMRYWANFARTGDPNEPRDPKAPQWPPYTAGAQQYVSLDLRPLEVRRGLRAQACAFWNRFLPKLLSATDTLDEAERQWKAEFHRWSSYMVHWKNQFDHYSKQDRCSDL", "test": "NVS_ENZ_hAChE: NovaScreen (NVS) Enzymatic Assay for human Acetylcholinesterase (AChE) (AID 2283129)", "method_in_brief": "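Cell-free colorimetric enzyme-activity assay; compounds read 0.33 hour after dosing, loss of signal vs DMSO baseline. Primary screen in duplicate at 25 uM single concentration, with active compounds retested in concentration series.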"}, "[3]": {"molecular_target": "human Raf-1 Proto-Oncogene, serine/threonine Kinase (RAF1), RAF1 (gene 5894) (UniProt P04049)", "sequence (P04049 whole entry, looked up)": "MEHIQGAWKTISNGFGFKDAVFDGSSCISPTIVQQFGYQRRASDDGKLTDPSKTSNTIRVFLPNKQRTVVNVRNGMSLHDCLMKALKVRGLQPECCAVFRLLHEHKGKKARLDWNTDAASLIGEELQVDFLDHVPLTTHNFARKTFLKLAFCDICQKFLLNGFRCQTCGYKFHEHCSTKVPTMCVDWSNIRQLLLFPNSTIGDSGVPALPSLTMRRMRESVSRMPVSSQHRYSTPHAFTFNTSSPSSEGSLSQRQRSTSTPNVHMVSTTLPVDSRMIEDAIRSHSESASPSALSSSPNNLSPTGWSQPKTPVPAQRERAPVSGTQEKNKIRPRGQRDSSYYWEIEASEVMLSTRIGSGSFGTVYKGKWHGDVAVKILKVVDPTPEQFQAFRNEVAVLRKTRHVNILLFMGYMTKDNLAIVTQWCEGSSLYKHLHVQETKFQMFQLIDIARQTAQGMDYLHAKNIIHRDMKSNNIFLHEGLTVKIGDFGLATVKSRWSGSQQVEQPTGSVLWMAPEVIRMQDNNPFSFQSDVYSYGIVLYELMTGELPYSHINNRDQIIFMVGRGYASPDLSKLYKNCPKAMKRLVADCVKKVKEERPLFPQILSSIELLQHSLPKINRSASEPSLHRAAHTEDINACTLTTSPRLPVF", "test": "NVS_ENZ_hRAF1: NovaScreen (NVS) Enzymatic Assay for human Raf-1 Proto-Oncogene, serine/threonine Kinase (RAF1) (AID 2283216)", "method_in_brief": "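Cell-free recombinant kinase with specific fluorescent substrate, product separated by electrophoretic mobility shift; read 1 h after dosing. Primary screen at 25 uM in duplicate; hits then run in concentration-response up to 50 uM, fitted as loss of signal versus DMSO.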"}, "[4]": {"molecular_target": "Voltage-dependent N-type calcium channel subunit alpha-1B (Rattus norvegicus) (UniProt Q02294)", "test": "NVS_IC_rCaChN: NovaScreen (NVS) Ion Channel Assay for rat Calcium Channel, Type N (CaChN) (AID 2283317)"}, "[5]": {"molecular_target": "human Androgen Receptor (AR), AR (gene 367) (UniProt P10275)", "sequence (P10275 whole entry, looked up)": "as the sequence (P10275 whole entry, looked up, the tested form may be a part) above", "test": "ATG_hAR_XSP1: Attagene TRANS-FACTORIAL Multi-Species (XSP1) HepG2 Assay for human Androgen Receptor (AR) (AID 2283785)", "description": "ATG_XSP1_multi-species_TRANS is a cell-based, multiplexed assay created by modifying the existing Attagene TRANS-FACTORIAL system to include a panel of nuclear receptors from some or all the following species: human (Homo sapiens), mouse (Mus musculus), frog (Xenopus laevis), zebrafish (Danio rerio), chicken (Gallus gallus), and turtle (Chrysemys picta). The ECOTOX-FACTORIAL format uses HepG2, a human liver cell line, with measurements taken at 24 hours after chemical dosing in a 24-well plate. Xsp1 included 3 nM 6-alpha-fluorotestosterone to partially stimulate the androgen receptor.ATG_hAR_XSP1 is one of 29 assay components measured or calculated from the ATG_XSP1_multi-species_TRANS assay. It is designed to make measurements of mRNA induction, a form of inducible reporter, as detected with fluorescence intensity signals by Reverse transcription polymerase chain reaction (RT-PCR) and Capillary electrophoresis technology.The assay endpoint ATG_hAR_XSP1 was analyzed in the positive analysis fitting direction relative to DMSO as the negative control and baseline of activity. […] Furthermore, this assay endpoint can be referred to as a primary readout, because this assay has produced multiple assay endpoints where this one serves a reporter gene function. […]"}, "[6]": {"molecular_target": "human AMP-activated Protein Kinase, alpha 1 (AMPKa1), PRKAA1 (gene 5562) (UniProt Q13131)", "sequence (Q13131 whole entry, looked up)": "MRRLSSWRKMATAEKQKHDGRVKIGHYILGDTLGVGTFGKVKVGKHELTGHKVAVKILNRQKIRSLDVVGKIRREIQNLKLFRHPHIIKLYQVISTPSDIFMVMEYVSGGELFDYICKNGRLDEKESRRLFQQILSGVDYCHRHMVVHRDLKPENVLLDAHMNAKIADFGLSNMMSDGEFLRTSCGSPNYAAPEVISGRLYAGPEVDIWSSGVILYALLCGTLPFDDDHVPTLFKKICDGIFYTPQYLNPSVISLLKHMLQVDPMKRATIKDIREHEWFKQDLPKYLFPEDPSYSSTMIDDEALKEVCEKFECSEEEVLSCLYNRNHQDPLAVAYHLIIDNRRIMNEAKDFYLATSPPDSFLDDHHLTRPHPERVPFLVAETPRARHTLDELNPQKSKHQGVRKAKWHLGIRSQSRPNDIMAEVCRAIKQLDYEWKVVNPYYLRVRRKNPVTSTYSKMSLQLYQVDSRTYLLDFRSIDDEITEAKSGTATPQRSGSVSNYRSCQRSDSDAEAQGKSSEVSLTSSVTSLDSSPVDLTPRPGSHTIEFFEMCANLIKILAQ", "test": "NVS_ENZ_hAMPKa1: NovaScreen (NVS) Enzymatic Assay for human AMP-activated Protein Kinase, alpha 1 (AMPKa1) (AID 2283130)", "method_in_brief": "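Recombinant human AMPKα1 activity was measured cell-free by fluorescent substrate conversion with electrophoretic mobility-shift separation, 1 h after dosing. Duplicate single-point screening was at 25 uM; actives (≥30% inhibition) were retested in concentration-response up to 50 uM.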"}, "[7]": {"molecular_target": "human Fibroblast Growth Factor Receptor 1 (FGFR1), FGFR1 (gene 2260) (UniProt P11362)", "sequence (P11362 whole entry, looked up)": "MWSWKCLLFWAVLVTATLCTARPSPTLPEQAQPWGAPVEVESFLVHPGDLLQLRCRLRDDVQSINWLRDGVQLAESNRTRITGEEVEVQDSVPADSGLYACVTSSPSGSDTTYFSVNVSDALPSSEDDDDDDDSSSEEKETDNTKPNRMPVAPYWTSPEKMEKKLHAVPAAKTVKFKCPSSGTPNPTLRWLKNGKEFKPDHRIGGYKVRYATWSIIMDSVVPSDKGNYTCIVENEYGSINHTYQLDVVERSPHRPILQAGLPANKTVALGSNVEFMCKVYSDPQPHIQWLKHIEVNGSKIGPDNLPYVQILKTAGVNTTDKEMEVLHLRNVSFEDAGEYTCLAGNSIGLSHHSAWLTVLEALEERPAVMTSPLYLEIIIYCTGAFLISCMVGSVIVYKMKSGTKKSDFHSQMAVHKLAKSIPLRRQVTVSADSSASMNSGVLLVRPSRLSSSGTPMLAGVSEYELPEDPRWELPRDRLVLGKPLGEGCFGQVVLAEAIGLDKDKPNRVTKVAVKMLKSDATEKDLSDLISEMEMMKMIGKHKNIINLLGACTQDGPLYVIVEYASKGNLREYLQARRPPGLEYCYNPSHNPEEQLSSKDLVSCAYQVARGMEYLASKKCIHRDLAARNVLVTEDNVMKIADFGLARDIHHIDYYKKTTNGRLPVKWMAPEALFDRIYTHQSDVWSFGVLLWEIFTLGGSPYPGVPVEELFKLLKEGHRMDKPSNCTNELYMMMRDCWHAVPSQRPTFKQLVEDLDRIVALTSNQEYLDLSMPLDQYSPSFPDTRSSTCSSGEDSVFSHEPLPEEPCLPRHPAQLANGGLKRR", "test": "NVS_ENZ_hFGFR1: NovaScreen (NVS) Enzymatic Assay for human Fibroblast Growth Factor Receptor 1 (FGFR1) (AID 2283159);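 on AC50: hits lower the signal so potencies describe inhibitors of the kinase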", "method_in_brief": "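Cell-free recombinant kinase with fluorescent substrate, product separated by electrophoretic mobility shift; read 1 hour after dosing, loss of signal relative to DMSO. Initial screen in duplicate at 25 uM, actives followed in concentration series.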"}, "[8]": {"molecular_target": "human MET Proto-Oncogene, Receptor Tyrosine Kinase (MET), MET (gene 4233) (UniProt P08581)", "test": "NVS_ENZ_hMet: NovaScreen (NVS) Enzymatic Assay for human MET Proto-Oncogene, Receptor Tyrosine Kinase (MET) (AID 2283180)", "method_in_brief": "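Cell-free MET kinase assay using recombinant protein and fluorescent substrate, with mobility-shift separation; read 1 h after dosing. Primary duplicate at 25 uM; actives in singleton concentration-response to 50 uM maximum. Signal loss versus DMSO.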"}, "[9]": {"molecular_target": "human Phosphatase and Tensin Homolog (PTEN), PTEN (gene 5728) (UniProt P60484)", "test": "NVS_ENZ_hPTEN: NovaScreen (NVS) Enzymatic Assay for human Phosphatase and Tensin Homolog (PTEN) (AID 2283203)", "method_in_brief": "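Cell-free recombinant human PTEN with fluorescent substrate; product separated by electrophoretic mobility shift and read by fluorescence 1 h after dosing. Primary screen in duplicate at 25 uM, actives followed in concentration series versus DMSO.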"}, "[10]": {"molecular_target": "human Tyrosine Protein Kinase Receptor Tie-2 (Tie2), TEK (gene 7010) (UniProt Q02763)", "test": "NVS_ENZ_hTie2: NovaScreen (NVS) Enzymatic Assay for human Tyrosine Protein Kinase Receptor Tie-2 (Tie2) (AID 2283225)", "method_in_brief": "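Recombinant human Tie2 kinase activity was read cell-free by fluorescence with electrophoretic mobility shift, 1 hour after dosing. The screen used 25 uM in duplicate, then concentration-response up to 50 uM. Signal loss was scored against DMSO.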"}, "[11]": {"molecular_target": "Bile acid receptor (Homo sapiens) (UniProt Q96RI1)", "test": "NVS_NR_hFXR_Agonist: NovaScreen (NVS) Nuclear Receptor Binding Assay for human Farnesoid X Receptor Agonism (FXR) (AID 2283347)", "method_in_brief": "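Cell-free TR-FRET binding assay with extracted human FXR protein, agonist format, read 1 h after dosing. Primary screen at 25 uM single concentration in duplicate, actives retested in concentration series; gain of signal versus DMSO.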"}, "[12]": {"molecular_target": "human Ephrin type-A Receptor 2 (EphA2), EPHA2 (gene 1969) (UniProt P29317)", "sequence (P29317 whole entry, looked up)": "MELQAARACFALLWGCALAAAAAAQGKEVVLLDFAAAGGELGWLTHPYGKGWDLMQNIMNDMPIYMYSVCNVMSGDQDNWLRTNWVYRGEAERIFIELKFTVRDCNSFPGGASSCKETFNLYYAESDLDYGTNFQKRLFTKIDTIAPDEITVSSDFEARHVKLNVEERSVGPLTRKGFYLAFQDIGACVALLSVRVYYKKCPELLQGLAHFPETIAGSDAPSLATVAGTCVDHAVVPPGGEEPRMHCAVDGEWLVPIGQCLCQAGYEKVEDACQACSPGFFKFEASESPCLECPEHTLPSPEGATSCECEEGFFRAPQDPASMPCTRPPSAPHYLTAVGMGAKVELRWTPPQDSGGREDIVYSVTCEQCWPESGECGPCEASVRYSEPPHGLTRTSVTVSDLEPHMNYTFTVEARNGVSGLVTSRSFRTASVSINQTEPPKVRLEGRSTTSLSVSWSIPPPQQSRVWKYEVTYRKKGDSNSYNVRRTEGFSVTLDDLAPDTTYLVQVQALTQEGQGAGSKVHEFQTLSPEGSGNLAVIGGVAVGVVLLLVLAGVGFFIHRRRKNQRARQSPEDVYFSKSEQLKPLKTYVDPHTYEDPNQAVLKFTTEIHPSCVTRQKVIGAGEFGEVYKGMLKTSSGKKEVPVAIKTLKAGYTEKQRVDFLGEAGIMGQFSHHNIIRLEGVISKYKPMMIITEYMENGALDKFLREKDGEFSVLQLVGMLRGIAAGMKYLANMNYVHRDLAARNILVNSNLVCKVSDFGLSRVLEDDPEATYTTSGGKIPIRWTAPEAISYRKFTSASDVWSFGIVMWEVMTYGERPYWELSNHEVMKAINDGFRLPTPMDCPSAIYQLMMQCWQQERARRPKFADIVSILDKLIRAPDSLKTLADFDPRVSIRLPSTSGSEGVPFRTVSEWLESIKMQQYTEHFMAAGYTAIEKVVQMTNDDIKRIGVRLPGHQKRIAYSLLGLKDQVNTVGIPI", "test": "NVS_ENZ_hEphA2: NovaScreen (NVS) Enzymatic Assay for human Ephrin type-A Receptor 2 (EphA2) (AID 2283155)", "method_in_brief": "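Cell-free recombinant EphA2 kinase with specific substrate, 1 h, fluorescence with electrophoretic mobility-shift separation of substrate and product. Primary screen at 25 uM in duplicate; hits retested in singleton concentration-response up to 50 uM, referenced to DMSO.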"}, "[13]": {"molecular_target": "rat Oxytocin Receptor (OXT), Oxtr (gene 25342) (UniProt P70536)", "sequence (P70536 whole entry, looked up)": "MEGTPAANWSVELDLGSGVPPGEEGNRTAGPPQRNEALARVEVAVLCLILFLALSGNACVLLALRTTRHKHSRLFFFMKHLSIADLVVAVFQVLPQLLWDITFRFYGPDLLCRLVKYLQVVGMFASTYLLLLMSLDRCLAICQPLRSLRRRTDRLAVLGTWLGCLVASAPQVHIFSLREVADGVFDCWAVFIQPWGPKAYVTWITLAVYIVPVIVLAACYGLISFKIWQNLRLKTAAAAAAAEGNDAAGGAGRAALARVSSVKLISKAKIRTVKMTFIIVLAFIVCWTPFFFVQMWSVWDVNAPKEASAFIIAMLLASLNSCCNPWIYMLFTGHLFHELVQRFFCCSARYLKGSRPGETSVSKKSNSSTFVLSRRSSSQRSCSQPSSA", "test": "NVS_GPCR_rOXT: NovaScreen (NVS) G Protein-Coupled Receptor Assay for rat Oxytocin Receptor (OXT) (AID 2283330)", "method_in_brief": "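Radioligand displacement on rat uterine membranes, 1 h incubation, filter-based scintillation counting. Chemicals were screened in duplicate at 25 uM, and those passing threshold were retested in concentration-response up to 50 uM. Loss of binding was fitted versus DMSO.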"}, "[14]": {"molecular_target": "Norway rat Vesicular Monoamine Transporter (VMAT2), neurotransmitter transporter, Slc18a2 (gene 25549) (UniProt Q01827)", "test": "NVS_TR_rVMAT2: NovaScreen (NVS) Transporter Assay for Norway rat Vesicular Monoamine Transporter (VMAT2), neurotransmitter transporter (AID 2283376);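 further: actives lower the bound radioligand signal below the DMSO level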", "method_in_brief": "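Tissue: rat forebrain extract. Format: competitive radioligand binding, cell-free. Timepoint: 1 h. Readout: filter radiodetection/scintillation. Screen: 25 uM in duplicate, then concentration series for actives. Baseline: DMSO.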"}, "[15]": {"molecular_target": "rat Adenylate Cyclase, Forskolin Stimulated, Adcy5 (gene 64532) (UniProt Q04400)", "test": "NVS_ENZ_rACFSKBinding: NovaScreen (NVS) Enzymatic Assay for rat Adenylate Cyclase, Forskolin Stimulated (AID 2283232)", "method_in_brief": "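Rat forebrain membrane preparation, cell-free, read 1 h after dosing by filter-based scintillation counting. Primary screen in duplicate at 25 uM; actives (e.g. ≥30% inhibition) rerun in concentration-response up to 50 uM; fit versus DMSO.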"}, "[16]": {"molecular_target": "rat Corticotropin Releasing Factor Receptor (CRF), Crhr1 (gene 58959) (UniProt P35353)", "test": "NVS_GPCR_rCRF: NovaScreen (NVS) G Protein-Coupled Receptor Assay for rat Corticotropin Releasing Factor Receptor (CRF) (AID 2283300)", "method_in_brief": "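Rat cortical membranes used as receptor source in a radioligand competitive displacement binding assay; scintillation read 2 h after dosing. Primary screen run in duplicate at 25 uM; loss of signal versus DMSO baseline indicates binding.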"}, "[17]": {"molecular_target": "rat Acetylcholinesterase (AChE), Ache (gene 83817) (UniProt P37136)", "test": "NVS_ENZ_rAChE: NovaScreen (NVS) Enzymatic Assay for rat Acetylcholinesterase (AChE) (AID 2283233)", "method_in_brief": "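Rat brain membrane acetylcholinesterase activity measured colorimetrically 0.33 h after compound addition, loss of signal relative to DMSO. Primary screen in duplicate at 25 uM; actives re-run as concentration-response with 50 uM top concentration.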"}},
  "note": "Results filed as inconclusive are left out. Active and inactive are the calls of the source. How the source made its calls: active means hit-call score of the fitted dose curve at least 0.9, where 1 is the maximum; inconclusive means response in the unintended direction; inactive means score below 0.9.",
  "data": [
    {"smiles": "O=C(O)c1cccc(N(Cc2cccnc2)c2ccc(OC(F)F)c(OC(F)F)c2)c1", "values": [
      {"measurement": "outcome", "setting": "[1]", "value": "inactive"},
      {"measurement": "AC50", "setting": "[2]", "value": "8.26 µM (active)"},
      {"measurement": "outcome", "setting": "[3]", "value": "inactive"},
      {"measurement": "outcome", "setting": "[4]", "value": "inactive"}
    ]},
    {"smiles": "CC[C@H](c1ccc(O)cc1)[C@@H](CC)c1ccc(O)cc1", "values": [
      {"measurement": "outcome", "setting": "[1]", "value": "inactive"},
      {"measurement": "AC50", "setting": "[2]", "value": "4.88 µM (active)"},
      {"measurement": "AC50", "setting": "[3]", "value": "38.5 µM (active)"},
      {"measurement": "outcome", "setting": "[5]", "value": "inactive"}
    ]},
    {"smiles": "COCC(C)OCC(C)O", "note": "(configuration not stated)", "values": [
      {"measurement": "outcome", "setting": "[1]", "value": "inactive"},
      {"measurement": "outcome", "setting": "[6]", "value": "inactive"},
      {"measurement": "outcome", "setting": "[7]", "value": "inactive"},
      {"measurement": "outcome", "setting": "[8]", "value": "inactive"},
      {"measurement": "outcome", "setting": "[9]", "value": "inactive"},
      {"measurement": "outcome", "setting": "[10]", "value": "inactive"},
      {"measurement": "outcome", "setting": "[11]", "value": "inactive"}
    ]},
    {"smiles": "CCCOc1sc(C(=O)N2CCC(c3cc(CN)ccc3F)CC2)c(C)c1Br", "values": [
      {"measurement": "outcome", "setting": "[1]", "value": "inactive"},
      {"measurement": "outcome", "setting": "[2]", "value": "inactive"},
      {"measurement": "outcome", "setting": "[12]", "value": "inactive"},
      {"measurement": "AC50", "setting": "[13]", "value": "23.2 µM (active)"},
      {"measurement": "AC50", "setting": "[14]", "value": "2.89 µM (active)"}
    ]},
    {"smiles": "CCCCCCCCN(C)CCCCCCCC", "values": [
      {"measurement": "outcome", "setting": "[1]", "value": "inactive"},
      {"measurement": "AC50", "setting": "[7]", "value": "36.1 µM (active)"}
    ]},
    {"smiles": "CCN(CC)C(=S)SSC(=S)N(CC)CC", "values": [
      {"measurement": "outcome", "setting": "[1]", "value": "inactive"},
      {"measurement": "outcome", "setting": "[6]", "value": "inactive"},
      {"measurement": "outcome", "setting": "[12]", "value": "inactive"},
      {"measurement": "AC50", "setting": "[15]", "value": "6.29 µM (active)"},
      {"measurement": "outcome", "setting": "[16]", "value": "inactive"}
    ]},
    {"smiles": "Cc1cc(CCN2CCN(c3nsc4ccccc34)CC2)cc2c1NC(=O)CC2(C)C", "values": [
      {"measurement": "outcome", "setting": "[1]", "value": "inactive"},
      {"measurement": "outcome", "setting": "[2]", "value": "inactive"},
      {"measurement": "outcome", "setting": "[7]", "value": "inactive"},
      {"measurement": "outcome", "setting": "[3]", "value": "inactive"},
      {"measurement": "outcome", "setting": "[17]", "value": "inactive"}
    ]}
  ]
}
